From PubChem BioAssay (Tox21)
Where “and” joins values, the source holds several entries; their conditions need not be identical. Equal values may be shown once. Inconclusive results are not listed. A call without a number means that no potency is given here. Some structures have more than one record in an assay (separate samples or runs), and their calls can disagree. Calls of active or inactive are those of the source. Calls come from the whole dose curve; as a rule, active = well fitted inhibition curve with a large enough effect in the repeat runs; inconclusive = weak or mixed curves; inactive = flat fitted curve, though single readings scatter.

molecular target: Voltage-gated inwardly rectifying potassium channel KCNH2 (Homo sapiens) (UniProt Q12809); assay: Human Ether-a-go-go-Related Gene (hERG) channel small molecule antagonists: fluorescence cell-based qHTS assay (AID 1671200); settings: hERG-U2OS cells, FluxOR thallium flux fluorescence; series mostly up to 76.8 µM; note: nearly all actives have a fitted effect of over 50% in size
Sequence (Q12809 whole entry, looked up): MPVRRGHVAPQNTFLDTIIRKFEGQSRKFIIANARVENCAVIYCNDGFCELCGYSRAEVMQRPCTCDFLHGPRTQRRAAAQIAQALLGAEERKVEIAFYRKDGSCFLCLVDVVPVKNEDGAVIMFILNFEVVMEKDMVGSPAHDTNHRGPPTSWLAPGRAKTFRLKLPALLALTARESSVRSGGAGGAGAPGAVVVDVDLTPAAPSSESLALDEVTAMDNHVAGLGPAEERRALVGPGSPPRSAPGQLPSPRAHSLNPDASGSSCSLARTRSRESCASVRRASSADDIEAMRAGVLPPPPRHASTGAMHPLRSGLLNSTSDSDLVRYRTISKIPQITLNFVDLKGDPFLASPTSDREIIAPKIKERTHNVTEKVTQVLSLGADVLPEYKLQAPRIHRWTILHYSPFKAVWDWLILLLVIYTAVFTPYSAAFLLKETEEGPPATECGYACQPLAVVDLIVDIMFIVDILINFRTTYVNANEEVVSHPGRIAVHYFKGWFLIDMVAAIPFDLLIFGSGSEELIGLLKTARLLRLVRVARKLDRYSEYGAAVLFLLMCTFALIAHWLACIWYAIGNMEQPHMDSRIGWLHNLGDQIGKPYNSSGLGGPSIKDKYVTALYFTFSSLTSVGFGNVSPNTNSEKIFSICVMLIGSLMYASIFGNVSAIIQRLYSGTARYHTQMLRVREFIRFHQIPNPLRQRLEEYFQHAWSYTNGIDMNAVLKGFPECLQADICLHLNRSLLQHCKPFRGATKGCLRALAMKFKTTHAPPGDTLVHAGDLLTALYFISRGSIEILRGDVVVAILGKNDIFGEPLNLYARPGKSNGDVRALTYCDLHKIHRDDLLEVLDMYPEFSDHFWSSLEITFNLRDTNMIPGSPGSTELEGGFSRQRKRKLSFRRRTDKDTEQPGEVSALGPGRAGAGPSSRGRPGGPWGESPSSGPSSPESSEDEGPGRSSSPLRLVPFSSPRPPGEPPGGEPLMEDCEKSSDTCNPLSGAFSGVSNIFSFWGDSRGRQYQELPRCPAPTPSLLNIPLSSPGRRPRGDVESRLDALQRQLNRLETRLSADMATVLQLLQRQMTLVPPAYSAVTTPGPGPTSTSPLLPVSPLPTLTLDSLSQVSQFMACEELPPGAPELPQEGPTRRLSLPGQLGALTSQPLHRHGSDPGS
In short: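 Thallium served as the potassium surrogate; its influx into dye-loaded U2OS cells carrying the channel was measured by fluorescence over 2 min.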
Potency is the fitted concentration of half-maximal effect.

| Compound | Potency |
| --- | --- |
| CCCCOCCOCCOC(C)=O | inactive |
| C=CCOC(=O)CC(C)C | inactive |
| CCCCNC(=O)NS(=O)(=O)c1ccc(N)cc1 | inactive |
| O=C1OC(c2ccc(O)cc2)(c2ccc(O)cc2)c2ccccc21 | inactive and 38.9 µM (active) |
| CCN(CC)CCOC(=O)c1ccc(N)cc1 | inactive |
| O=C1CCCCCN1 | inactive |
| O=c1c(-c2ccc(O)cc2)coc2cc(O)cc(O)c12 | inactive |
| C#C[C@]1(O)CC[C@H]2[C@@H]3CCC4=CC(=O)CC[C@@H]4[C@H]3CC[C@@]21CC | inactive |
| C#C[C@]1(O)CC[C@H]2[C@@H]3CCc4cc(O)ccc4[C@H]3CC[C@@]21C | inactive |
| Nc1cccc(N)c1 | inactive |
| CC(C)Cc1ccc(C(C)C(=O)O)cc1 (centres undefined) | inactive |
| C=CC(=O)NC(C)(C)CS(=O)(=O)O | inactive |
| COCC(C)N (centres undefined) | inactive |
| CC(=O)/C=C/C1=C(C)CCCC1(C)C | inactive |
| CCCCCCCCOc1ccc(C(=O)c2ccccc2)c(O)c1 | inactive |
| CC(C)(C)NCC(O)c1ccc(O)c(CO)c1 (centres undefined) | inactive |
| Cc1cccc(C)c1O | inactive |
| NC(=O)c1ccc([N+](=O)[O-])cc1Cl | inactive |
| COC1=CC(=O)C[C@@H](C)[C@]12Oc1c(Cl)c(OC)cc(OC)c1C2=O | inactive |
| CN(C)C=O | inactive |
| Cc1ccc(O)c(-n2nc3ccccc3n2)c1 | inactive |
| C=C(C)OC(C)=O | inactive |
| CC(=O)Oc1ccccc1C(=O)O | inactive |
| O=C(O)CN(CC(=O)O)CC(=O)O | inactive |
| CCCCCCCC(=O)OCC(O)CO (centres undefined) | inactive |
| O=[N+]([O-])c1ccc(O)cc1 | inactive |
| C/C=C/c1ccc(O)c(OC)c1 | inactive |
| N[C@@H](Cc1c[nH]c2ccc(O)cc12)C(=O)O | inactive |
| c1ccc2[nH]c(-c3cscn3)nc2c1 | inactive |
